Bioassay records as filed in PubChem BioAssay.
IP6K1 inh: IP6K1 kinase inhibition | Q92551 | AID 1645851 | IP6K1 kinase, ADP-Glo luminescence, 2 h; hits give low values | hit rate 0.81% among 140,000 | activity change, % (series mostly up to about 58 µM); in the data active means activity change below about -25%
Target sequence (Q92551 whole entry, looked up): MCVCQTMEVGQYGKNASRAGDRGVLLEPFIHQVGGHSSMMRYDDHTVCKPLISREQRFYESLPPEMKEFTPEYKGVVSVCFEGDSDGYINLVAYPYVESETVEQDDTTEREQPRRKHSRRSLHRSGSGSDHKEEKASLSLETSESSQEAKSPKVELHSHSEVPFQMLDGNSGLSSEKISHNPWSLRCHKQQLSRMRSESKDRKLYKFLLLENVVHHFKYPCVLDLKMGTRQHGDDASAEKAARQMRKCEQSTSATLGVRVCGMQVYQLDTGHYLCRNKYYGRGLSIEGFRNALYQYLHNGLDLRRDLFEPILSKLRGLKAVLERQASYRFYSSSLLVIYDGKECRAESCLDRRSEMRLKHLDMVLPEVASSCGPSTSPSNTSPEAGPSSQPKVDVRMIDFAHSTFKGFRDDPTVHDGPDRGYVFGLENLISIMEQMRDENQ
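ADP-Glo luminescence measures ADP made by human IP6K1 during a 2 h RT reaction with ATP/IP6 (mix at 1.3 mM/130 uM); top library doses 57.5 and 19.1 uM final.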
SNCA expr inh: reduces expression of the alpha-synuclein gene; Potency, µM (top dose mostly 57.2 µM), for the others: at the top dose activity change, negative = inhibition, usual class: inhibitors; hit rate 0.17% among 140,000; HEK-293 SNCA-luciferase knock-in, luminescence, 24 h; AID 1671194;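 further: potency means the concentration at half of the fitted maximal effect; plate controls were DMSO cells for no effect and cell-free wells for full effect; nearly all actives have a fitted effect of over 45% in size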
SNCA viab count: cell viability loss counter-screen | AID 1671193 | Potency, µM (highest dose often 57.1 µM), for inactives: top-dose activity change, negative = cytotoxicity, usual class: cytotoxic | hit rate 0.12% among 150,000 | HEK-293-SNCA-luc viability, GF-AFC fluorescence, 24 h;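 further: potency means the concentration at half of the fitted maximal effect; 0% = DMSO-treated cells and -100% = medium-only wells without cells; nearly all actives have a fitted effect of over 30% in size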
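Cytotoxicity counterscreen: after 24 h compound treatment of genome-edited SNCA-luciferase HEK-293 cells, live-cell protease substrate GF-AFC read by fluorescence after 30 min; activity scaled between DMSO (0%) and medium-only (-100%), curves Hill-fitted.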
GPT2 inh: inhibitors of human GPT2 alanine aminotransferase; Q8TD30; Recombinant GPT2, coupled pyruvate oxidase/HRP Amplex Red fluorescence; Potency, µM (top dose mostly 57.7 µM), without a hit: at the top dose activity change, negative = inhibition, hits mostly inhibitors; hit rate 0.25% among 100,000; AID 1671188; further: potency means the concentration at half of the fitted maximal effect; nearly all actives have a fitted effect of over 60% in size
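Fluorescence read-out: pyruvate from GPT2 turnover coupled to pyruvate oxidase, HRP and Amplex Red (0.2mM ThPP, 0.2U/mL PO and HRP, 50uM Amplex final). Substrates 250uM a-KG, 2mM L-alanine; enzyme 10ng/uL; 30 min RT.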
IP6K1 conf: confirmation of human IP6K1 inhibitors; shares compounds with IP6K1 inh; recombinant IP6K1 kinase, ADP-Glo luminescence, 2 h; Potency, µM (titrated, usually from 49 µM), without a hit: top-dose activity change, negative = inhibition, most hits filed as inhibitors; hit rate 13% among 1,200; AID 1645852; further: potency means the concentration at half of the fitted maximal effect; nearly all actives have a fitted effect of over 65% in size
An asterisk follows results filed as active; ! = not confirmed by another sample; [ ] = remark or other dose. Only some compounds are listed: those with a hit (about 0.9% of all), similar ones and a draw of the others. Unless noted, the call rests on the fitted dose curve; in most records, active means well fitted curve in the direction sought with a large enough effect; inconclusive means small, poorly fitted or top-dose-only effect, or another doubt; inactive means no such curve, though single readings can be large; an effect the other way counts as inactive or inconclusive. Unless noted, on the % scale 0 is the no-effect control and ±100 the full control effect.

Results for Cc1ccc(-n2c(C)nc3c(cnn3-c3ccccc3)c2=O)cc1 ?
IP6K1 inh: 1.6; SNCA expr inh: 12.4%; SNCA viab count: 3.6%

Results for O=C(Nc1ccc(Cl)cc1)c1cc(S(=O)(=O)NC2CCCCCC2)ccc1F ?
IP6K1 inh: 33.8; SNCA expr inh: inconclusive; SNCA viab count: inconclusive

What do the screens show for `CCOC(=O)c1cc2c(=O)n3ccccc3nc2n(Cc2ccco2)c1=NC(=O)c1cccc(Br)c1`?
IP6K1 inh: -3.6; SNCA expr inh: 2.4%; SNCA viab count: 6.2%

How did O=C1CC(c2ccccc2)Sc2nc(-c3ccc(F)cc3)nn21 (centres undefined) do in these assays?
IP6K1 inh: -26.6*; SNCA expr inh: -1.9%; SNCA viab count: 10.4%; IP6K1 conf: 1.9%

Results for O=C(Nc1ccnn1C1CCN(Cc2ccc(-c3ccccc3)cc2)CC1)C1CC1 ?
IP6K1 inh: -0.7; SNCA expr inh: 50.6%; SNCA viab count: -3.5%; GPT2 inh: 2.1%

Results for CC(=O)N[C@H]1CCN(C(=O)C[C@@H]2[C@H](O)CCC3[C@](C)(CO)[C@H](OC(=O)Nc4cccc(F)c4)CC[C@]32C)C1 (some centres undefined) ?
IP6K1 inh: -5.6; SNCA expr inh: 9.4%; SNCA viab count: 4.8%; GPT2 inh: inconclusive

How did O=C(NCCc1ccc(Cl)cc1)C1CCc2nnc(-c3ccc(Cl)nc3)n21 (centres undefined) do in these assays?
IP6K1 inh: -3.5; SNCA expr inh: 3.5%; SNCA viab count: -0.9%; GPT2 inh: -6.4%

Results for NC(=O)c1cccc(-c2cc(Nc3ccc(OC(F)(F)F)cc3)ncn2)c1 ?
IP6K1 inh: -25.3*; SNCA expr inh: -11.7%; SNCA viab count: -24.5%; GPT2 inh: -0.5%; IP6K1 conf: inconclusive

How did Cc1cc(C)c2c(CC(=O)Nc3ccc(S(=O)(=O)N4CCCCC4)cc3)coc2c1 do in these assays?
IP6K1 inh: -5.7; SNCA expr inh: 22.4µM*; SNCA viab count: -10.6%

How did CCCCN(Cc1ccccc1)S(=O)(=O)c1cc(Br)cc2c1N(C(=O)C1CC1)CC2 do in these assays?
IP6K1 inh: -7.9; SNCA expr inh: -17.9%; SNCA viab count: 3.3%

What do the screens show for `CCCC(O)CN1CCC(=O)N(CC2CC2)Cc2cc(OC)ccc21` (centres undefined)?
IP6K1 inh: -10.1

How did COc1ccc(C(=O)N2CCc3nc(C4CC4)nc(-c4ccc(OC)cc4)c3C2)cc1 do in these assays?
IP6K1 inh: -10.8; SNCA expr inh: -13.3%; SNCA viab count: -21.3%; GPT2 inh: inactive

How did COc1cc(F)ccc1-c1cc(C(=O)NCc2c(C)cc(C)[nH]c2=O)c2c(c1)N(C(C)C)CCO2 do in these assays?
IP6K1 inh: -27.0*; SNCA expr inh: -29.8%; SNCA viab count: -15.7%; GPT2 inh: inconclusive; IP6K1 conf: -4.9%

How did Cc1coc2c1C(=O)C(=O)c1c-2ccc2c1CCCC2(C)C do in these assays?
IP6K1 inh: -1.1; SNCA expr inh: -0.5%; SNCA viab count: -0.6%; GPT2 inh: 14.1µM*

What do the screens show for `CC(C)Oc1ccc2c(NC(=O)CN3CCCC3=O)nn(Cc3ccccc3)c2c1`?
IP6K1 inh: -32.5*; SNCA expr inh: 22.1%; SNCA viab count: -7.1%; GPT2 inh: -3.4%[11.5 µM]; IP6K1 conf: -3.7%

What do the screens show for `COc1ccc(-c2ccc3ncc4c(c3c2)n(-c2ccc(N3CCNCC3)c(C(F)(F)F)c2)c(=O)n4C)cn1`?
IP6K1 inh: -15.2; SNCA expr inh: inconclusive; SNCA viab count: 30.4µM*!; GPT2 inh: 1.7%; IP6K1 conf: -28.3%

What do the screens show for `CCOc1ccccc1CN(CCc1ccc2c(c1)OCO2)Cc1cccc(OC)c1OC`?
IP6K1 inh: -1.0; SNCA expr inh: inconclusive; SNCA viab count: -26.9%

What do the screens show for `Cc1cccc(C(=O)N2CCC(Cc3nc(-c4cnccn4)no3)CC2)c1`?
IP6K1 inh: -27.1*; SNCA expr inh: -10.9%; SNCA viab count: -11.5%; GPT2 inh: inactive; IP6K1 conf: 3.9%

Results for Cc1ccc(CN2CC[C@@H]3C(=O)NCCCCCCN(Cc4ccncc4)[C@@H]3C2)o1 ?
IP6K1 inh: 16.5; SNCA expr inh: 21.3%; SNCA viab count: -5.9%; GPT2 inh: inconclusive

Results for CN(Cc1ccccc1)C(=O)c1cccc2c1CCN2C(=O)Nc1ccccc1 ?
IP6K1 inh: -11.6; SNCA expr inh: inconclusive; SNCA viab count: -29.3%; GPT2 inh: 0.3%

What do the screens show for `Cc1ccc(NC(=O)Cn2ncn3c(cc4ccccc43)c2=O)cc1C`?
IP6K1 inh: -28.3*; SNCA expr inh: 3.7%; SNCA viab count: -8.2%; IP6K1 conf: -7.1%

What do the screens show for `O=C(O)CC1(O)C(=O)Nc2ccccc21` (centres undefined)?
IP6K1 inh: -31.1*; SNCA viab count: 4.4%[87.6 µM]; GPT2 inh: -27.1%[88.5 µM]; IP6K1 conf: inconclusive

What do the screens show for `O=C(NC1CCN(CCn2nc3n(c2=O)CCCC3)C1)c1ccc(Cl)cc1` (centres undefined)?
IP6K1 inh: -8.3

What do the screens show for `COc1cc([C@H]2Oc3cc([C@H]4Oc5cc(O)cc(O)c5C(=O)[C@H]4O)ccc3O[C@H]2CO)ccc1O`?
SNCA expr inh: inconclusive; SNCA viab count: 15.1%; GPT2 inh: 12.2µM*

What do the screens show for `CCN(C(=O)c1c(O)c2c(Cl)cccc2n(C)c1=O)c1ccccc1`?
SNCA expr inh: 5.41µM*; SNCA viab count: inconclusive; GPT2 inh: 4.0%

How did Cc1ccsc1CCNc1cc(C2CC(N)C2)ncn1 (centres undefined) do in these assays?
IP6K1 inh: 3.3; SNCA expr inh: 107.0%; SNCA viab count: 4.0%; GPT2 inh: inactive

What do the screens show for `Cc1ccccc1CN1Cc2nc(-c3ccc4c(c3)OCO4)ccc2OCC1=O`?
IP6K1 inh: -15.9; SNCA expr inh: 1.2%[87.6 µM]; SNCA viab count: inconclusive; GPT2 inh: -2.7%[88.5 µM]

How did O=C(Nc1nc2cccc(-c3ccc(CN4CCS(=O)(=O)CC4)cc3)n2n1)C1CC1 do in these assays?
IP6K1 inh: -9.3; SNCA expr inh: 52.0%; SNCA viab count: inconclusive; GPT2 inh: 4.5%; IP6K1 conf: 38.6%

How did O=C(NCCN1CCCCC1)c1c(-c2cncnc2)cc(=O)n2c1CCCC2 do in these assays?
IP6K1 inh: -12.1; SNCA expr inh: 221.1%; SNCA viab count: 11.3%; GPT2 inh: inactive

What do the screens show for `Cn1ncc2c(NCc3ccccc3Cl)nc(NCCO)nc21`?
IP6K1 inh: -18.1; SNCA expr inh: 24.7%; SNCA viab count: -0.5%

What do the screens show for `O=C(c1cc(Cl)ccc1F)N1CCN(C(=O)c2nnn3c2COC(c2ccccc2)C3)CC1` (centres undefined)?
IP6K1 inh: -32.2*; SNCA expr inh: 3.3%; SNCA viab count: -9.8%; GPT2 inh: 2.7%; IP6K1 conf: -8.6%
